What is called inhibition is the change of the read-out against control, counted positive when it falls.

Among all 340,000 compounds or so, about 6,900 (2%) were called active. Shown is part of a subset that was picked to be rich in actives. Values without a mark were called inactive. Cut-off read from the data, not from the text of the source: active = inhibition above about 30%; inactive = below that, where a call was filed.

In the experiment the target is D(2) dopamine receptor (Homo sapiens) (UniProt P14416). The experiment can be described thus: HTS Assay for Allosteric Antagonists of the Human D2 Dopamine Receptor: Primary Screen for Antagonists. Note: 0% is about no effect. Particulars: HEK293 TREx D2 cells, calcium flux, dopamine EC80; at 10 µM; hits give high values. The essentials: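 Measurement of antagonist activity uses fluorescent calcium dye in inducible HEK293 T-REx D2 cells: 10 s baseline, compound addition with 180 s read, EC80 dopamine addition with a further 180 s read.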
D(2) dopamine receptor (Homo sapiens), sequence (P14416 whole entry, looked up): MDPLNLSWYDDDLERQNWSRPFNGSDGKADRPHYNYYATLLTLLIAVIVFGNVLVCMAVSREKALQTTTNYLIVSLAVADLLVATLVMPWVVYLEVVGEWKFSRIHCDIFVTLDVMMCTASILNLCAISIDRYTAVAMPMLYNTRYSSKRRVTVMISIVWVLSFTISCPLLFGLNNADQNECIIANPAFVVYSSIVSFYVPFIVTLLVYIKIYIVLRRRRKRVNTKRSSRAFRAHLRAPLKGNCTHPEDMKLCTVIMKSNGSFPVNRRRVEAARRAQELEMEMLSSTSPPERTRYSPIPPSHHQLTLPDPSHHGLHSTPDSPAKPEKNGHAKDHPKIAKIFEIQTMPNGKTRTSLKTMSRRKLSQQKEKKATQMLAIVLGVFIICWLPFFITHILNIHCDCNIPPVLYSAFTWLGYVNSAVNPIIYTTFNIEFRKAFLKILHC
A general note: Calcium assays in cells follow changes in intracellular calcium, usually with a dye or a luminescent sensor.
Consider `CCCCn1c(N)c(N(CC(C)C)C(=O)CSc2ccc([N+](=O)[O-])cc2)c(=O)[nH]c1=O`, for which the inhibition was 6.25%.
For the compound `Cc1c(C(=O)Nc2cccc(-c3nnc4n3CCCCC4)c2)oc2ccccc12`, the inhibition was 60% (active).
The result for `O=C(Cc1ccc(F)cc1)N/N=C/c1ccc2c(c1)OCO2` reads -1.11%; that for `Cc1c(NS(=O)(=O)c2cc(C(=O)NCCc3ccc(F)cc3)cc(Cl)c2Cl)c(=O)n(-c2ccccc2)n1C`, 0.733%; that for `COc1cccc(CNC(=O)Cc2csc(Nc3nc(=S)[nH]c4ccccc34)n2)c1`, -15.6%.
For `O=C(OCC(=O)N1CCCC1)c1ccc(Cl)nc1`, the inhibition is -5.57%.
Consider `CN(Cc1ccccc1Cl)C(=O)C1CCC(=O)N(CCc2cccc(F)c2)C1` (stereo not drawn), for which the inhibition was -0.289%.
The result for `Cc1cccc(NC(=O)C2CCCN(C(=O)NCc3ccccc3)C2)c1C` (stereo not drawn) reads -14.3%.
The figure for `CC1(C(=O)OCC(=O)Nc2ncc(Cl)cc2Cl)CC1(Cl)Cl` (stereo not drawn) is 11.7%.
As for `CC(=O)Nc1ccc(/C=N/NC(=O)c2cccs2)cc1`, the inhibition was -20.3%.
The result for `O=C(COc1ccc2c(c1)CCC2)N1CCN(c2ccc(F)cc2)CC1` reads 3.48%; that for `CC1CCCCC1NC(=O)NC(=O)COC(=O)C1=NN(c2ccccc2)C(=O)CC1` (stereo not drawn), -16.5%; that for `CC1(NC(=O)CCS(=O)(=O)c2ccc(Cl)cc2)CCS(=O)(=O)C1` (stereo not drawn), 9.74%.
As to `COc1ccc(CNC(=O)Cc2ccc(-c3ccccc3)cc2)cc1OC`, the inhibition is 20.3%.
The result for `COc1cc(OC)cc(C(=O)NC(=S)N2CCN(c3ccc(C(F)(F)F)cc3[N+](=O)[O-])CC2)c1` reads 30% (active).
As to `O=C(CSc1ccccc1)Nc1cc(Cl)ccc1Oc1ccccc1`, the inhibition is 41.8% (active).
For the compound `CC(=O)NC12CC3CC(C1)CC(C(=O)N1CCN(S(=O)(=O)c4cccs4)CC1)(C3)C2`, the inhibition was -3.14%.
On to `COc1ccc(OCCCC(=O)Nc2cccc(S(=O)(=O)N3CCCCCC3)c2)cc1`, for which the inhibition is -0.774%.
The figure for `COc1ccc(-n2c(SCC(=O)NCc3ccco3)nnc2-c2c[nH]c3ccccc23)cc1` is -8.02%; for `O=C(N[C@@H](Cc1ccccc1)C(=O)OCc1ccccc1)c1nc[nH]c1C(=O)N[C@@H](Cc1ccccc1)C(=O)OCc1ccccc1` it is 13.9%; for `CS(=O)(=O)N(CC(=O)N1CCCCCC1)c1cccc(Cl)c1Cl` it is -0.797%.
Regarding `CC(NC(=O)c1ccccc1F)c1cccc2ccccc12` (stereo not drawn), the inhibition is 10.4%.
Consider `Cc1ccn2c(=O)nc(SCC(=O)NCc3ccc(F)cc3)nc2c1`, for which the inhibition is 17.8%.
The result for `Cc1cccc(OCC(O)Cn2c(=N)n(CCN3CCOCC3)c3ccccc32)c1` (stereo not drawn) reads 31.7% (active).
The figure for `S=C(NN=C1CCN(Cc2ccccc2)CC1)NC1CCCCC1` is 5.59%; for `Cc1ccc(C(=O)OCC(=O)NCc2cc(C)c(O)c(C)c2)cc1S(=O)(=O)N1CCCCC1` it is 14.2%.
With `Cc1ccc(NC(=S)N(Cc2ccco2)C(C)c2cccs2)cc1` (stereo not drawn), the inhibition is -6.52%.
Consider `O=C(COc1ccccc1F)NC1CC1`, for which the inhibition was -13.9%.
Regarding `O=S(=O)(NCCS(=O)(=O)N1CCN(c2ccccc2)CC1)c1ccc(F)cc1`, the inhibition is -7.02%.
The result for `CCOC(=O)c1sc2nc(SC)nc(-c3ccccc3)c2c1N` reads 30.8% (active); that for `O=C(NNC(=O)C1CCC1)c1ccccc1`, -2.25%; that for `O=C(Cn1nnc(-c2ccccc2)n1)NC(=O)NC1CCCC1`, -8.79%.
The figure for `Cc1ccc([C@@H]2CC=C(C(=O)O)[C@H](c3cccc(Cl)c3)N2S(=O)(=O)c2ccc(C)cc2)cc1` is 10.4%; for `Cc1ccn2cc(C(=O)NC3CCN(Cc4ccccc4)CC3)nc2c1` it is 15.3%; for `CC(=O)Nc1ccc(NC(=O)COC(=O)c2ccccc2C(=O)c2ccccc2)cc1` it is 11.9%.
The result for `OC(COCc1ccco1)CN1CCN(c2ccccc2)CC1` (stereo not drawn) reads 74.4% (active).
Turning to `Cc1c(NC(=S)NC(=O)CCc2ccccc2)c(=O)n(-c2ccccc2)n1C`, the inhibition is 40.2% (active).
The result for `COc1ccc(NC(=O)N2CCC(Cc3ccccc3)CC2)cc1` reads 3.66%; that for `CCC(C)N(C(=O)CSc1nnnn1-c1ccccc1OC)C1CCS(=O)(=O)C1` (stereo not drawn), -18.8%.
The figure for `CCN(CC)C(=O)CN(c1cccc([N+](=O)[O-])c1)S(=O)(=O)c1ccccc1` is -8.71%.
The result for `O=C(Nc1ccccc1)C1CC(=O)n2c(nc3ccccc32)N1` (stereo not drawn) reads 33.6% (active); that for `CC(=O)Nc1ccc(NC(=O)CCN2C(=O)C3CC=CCC3C2=O)cc1` (stereo not drawn), 16.4%; that for `Cn1nnnc1SCC(=O)Nc1nc2ccccc2s1`, 5.01%.
With `CCN(CC)CCNC(=O)c1ccc(NS(=O)(=O)c2ccc3c(c2)OCCO3)cc1`, the inhibition was 1.77%.
The result for `Nc1c(N(CCCO)C(=O)C2CCCC2)c(=O)[nH]c(=O)n1Cc1ccccc1` reads 10.6%; that for `COc1cccc(OC)c1OCCN1CCN(C(=O)c2ccco2)CC1`, 63.6% (active).
For the compound `CCOc1ccc(CCNC(=O)CN2C(=O)NC3(CCc4ccccc43)C2=O)cc1OCC` (stereo not drawn), the inhibition was 1.52%.
The figure for `CCOC(=O)C1(CCOC)CCN(Cc2ccc(C(=O)OC)cc2)CC1` is 5.1%; for `CCOC(=O)CNC(=O)CSc1nnc(COc2ccc(Cl)cc2)n1CC` it is 32.9% (active); for `CCN(CC(=O)Nc1ccc(NC(C)=O)cc1)C(=O)CSC(=S)N1CCCC1` it is 12.7%.
The result for `CC(CCn1cccn1)NC(=O)CCc1nnc(CCc2ccccc2)o1` (stereo not drawn) reads 3.4%.
In the case of `COc1ccc(CN2CC(C(=O)NC3CCCCC3)CC2=O)cc1` (stereo not drawn), the inhibition is 9.38%.
In the case of `O=C(COC(=O)c1ccc2ncsc2c1)Nc1ccc(Cl)cc1`, the inhibition was 18.7%.
The result for `Cc1noc(C)c1COc1ccc(C(=O)NCCOc2ccccc2)cc1` reads -11%.
The result for `O=C(NNC(=S)NCc1ccco1)C(c1ccccc1)c1ccccc1` reads -2.47%.
As to `CCCn1c(N)c(C(=O)CSc2nnc3n2CCCCC3)c(=O)[nH]c1=O`, the inhibition was 3.63%.
For the compound `CC(OC(=O)c1ccccc1NCCO)C(=O)Nc1ccnn1C(C)C` (stereo not drawn), the inhibition is -18.3%.
The figure for `CCO[C@@H]1OC(C(=O)N2CCOCC2)=C[C@H](C)[C@H]1CCCO` is -3.13%; for `O=C(c1ccc2c(c1)OCCO2)C1CCN(S(=O)(=O)c2cccc(F)c2)CC1` it is 61.3% (active); for `Cc1ccc(S(=O)(=O)N2[C@@H](c3ccccc3F)C(C(=O)O)=CC[C@H]2c2ccc(Cl)cc2)cc1` it is 16%.
In the case of `Cc1ccc(S(=O)(=O)N2CCC(C(=O)OCC(=O)N(C)c3ccccc3)CC2)cc1C`, the inhibition is -7.26%.
`Cn1c(=O)c2ccccc2n(CC(=O)Nc2ccc3c(c2)OCCO3)c1=O`: the inhibition is 0.133%.
The figure for `Cc1ccc(S(=O)(=O)NCCN2CCOCC2)cc1C` is -3.48%; for `Cc1csc(SCC(=O)N(c2ccccc2)C(C)C)n1` it is -0.577%.
The figure for `COC(=O)Cc1ccc(OC(=O)C2CCN(S(=O)(=O)c3ccc(OC)c(OC)c3)CC2)cc1` is -7.28%; for `Cc1cc(C)c(S(=O)(=O)N2CCC(C(=O)OCc3c(C)noc3C)CC2)c(C)c1` it is 7.04%; for `CC(=O)c1ccc(S(=O)(=O)Nc2ccc(-c3ccc4nncn4n3)cc2)cc1` it is 12.5%.
In the case of `O=C(CN1CCCCCC1)Nc1ccc(S(=O)(=O)N2CCCCC2)cc1`, the inhibition is -6.5%.
The result for `C[C@@H]1NC(=O)[C@@]2(C)[C@@H](c3ccccc3)[C@H]3COc4ccccc4[C@@H]3N2C1=O` reads -7.78%; that for `O=C(NCCc1ccco1)C(=O)NCCC1CCCCN1S(=O)(=O)c1ccccc1` (stereo not drawn), -16%.
Turning to `COC(=O)Cc1ccc(OCC(=O)NC2CCCC2)cc1`, the inhibition was 0.938%.
As for `CNCC(O)CN1CCN(c2ccccc2OC)CC1` (stereo not drawn), the inhibition is -12.4%.
The figure for `COc1ccc(S(=O)(=O)N2CCOCC2)cc1NC(=O)Cc1coc2cc(C)ccc12` is -8.41%; for `CCCCCN(C(=O)CCC(=O)OCCOc1ccc(OC)cc1)c1c(N)n(CCCC)c(=O)[nH]c1=O` it is -2.34%; for `O=C(NCCCN1CCN(c2ccc(F)cc2)CC1)Nc1ccc([N+](=O)[O-])cc1` it is 45.2% (active).
The result for `Nc1c(C(=O)OCC(=O)Nc2ccc(OC(F)F)cc2)[nH]c(=O)[nH]c1=O` reads 0.0124%.
On to `COc1ccccc1/C=C/C(=O)OCC(=O)NC1CCCCCC1`, for which the inhibition was -12.9%.
For the compound `O=C(CCN1CCN(C/C=C/c2ccccc2)CC1)Nc1ccccc1Cl`, the inhibition is 31.9% (active).
Regarding `CCOCc1c(C(=O)N2CCN(Cc3ccc(Br)s3)CC2)oc2ccccc12`, the inhibition was 32.1% (active).
The result for `Cc1c(C(=O)OCC(=O)N2CCCC2=O)oc2ccccc12` reads 10.7%; that for `COc1cccc(C(=O)OCC(=O)c2[nH]c(C)c(C(C)=O)c2C)c1`, 8.22%.
The result for `CCCN(CC(=O)Nc1ccccc1C)C(=O)c1ccc2[nH]c3c(c2c1)CC(C)CC3` (stereo not drawn) reads -19.6%.
In the case of `Cc1ccc(S(=O)(=O)N(CC(O)CN2C(=O)NC(C)(C)C2=O)c2cccc([N+](=O)[O-])c2)cc1` (stereo not drawn), the inhibition was 30.4% (active).
The figure for `CN(CC(=O)Nc1ccc(F)cc1)CC(=O)N1CCCCC1` is -7.3%.
The figure for `O=C(CNC(=O)C(c1ccccc1)c1ccccc1)N/N=C\c1ccc2c(c1)OCO2` is 34.6% (active).
Consider `Cc1ccc2cc(CCNC(=O)c3c(-c4ccccc4Cl)noc3C)c(=O)[nH]c2c1`, for which the inhibition is 34% (active).
The result for `Cn1c(N)c(C(=O)COC(=O)COc2ccc(Cl)cc2)c(=O)n(C)c1=O` reads 20.2%; that for `CCc1nn(CC(=O)N2CCN(CC)CC2)c(=O)c2cccn12`, 1.45%.

The values above are taken from PubChem BioAssay AID485344 (National Center for Advancing Translational Sciences (NCATS), 2010).
